# Screening data from PubChem BioAssay.
# Pf Dd2 inh: Plasmodium falciparum Dd2 growth inhibition; P. falciparum Dd2 growth, SYBR Green, 72 h; Potency, µM (highest dose often 28.9 µM), for the others: at the top dose activity, negative = inhibition, actives largely listed as inhibitors; 120,000 tested, 4.3% active; AID 1347417; active = well fitted inhibition curve with a large enough effect;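 also: plate controls were DMSO vehicle for no effect and reference drug for full effect; nearly all actives have a fitted effect of over 65% in size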
#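 Infected erythrocytes (Dd2, 0.3% parasitemia, 2.5% hematocrit final) are added to compound in RPMI-1640/Albumax II medium, grown 72 h at 37C in low oxygen, then lysed with saponin/Triton-X containing SYBR Green and read by fluorescence.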
# * marks the source's active call; other numbers are inactive results; i = inactive; [ ] = another dose, or the depositor's remark. Shown is part of a subset that was picked to be rich in hits. Potency is read from the fitted curve at half-maximal effect.
SMILES,Pf Dd2 inh
COc1ccc(-c2nc(S(=O)(=O)c3ccccc3)c(N3CCC(C)CC3)o2)cc1,31%
O=C(NCc1cccc(F)c1)C1CC(c2ccccc2)CN(C(=O)c2ccc(F)cc2)C1 (stereo not drawn),i
CC(=O)N1CC2(Cc3ccccc3N([S+](C)(=O)[O-])C2)C1,13%[44.1 µM]
COc1ccc(NC(=O)CCCSc2nc(-c3ccco3)cc(C(F)(F)F)n2)c(OC)c1,i
CN(Cc1ccno1)Cc1cn(C)nc1-c1ccc(C2CCCCC2)cc1,-8%
Cc1ccc(OCC(=O)Nc2ccc3nc(Nc4cccc(Cl)c4)cc(C)c3c2)cc1,36%
c1ccc(-c2nc3c(c(N4CCNCC4)n2)CCC3)cc1,-16%
CC(C)C[C@@H](NC(=O)C1=C[C@@H](NC(=O)Cc2cccs2)[C@@H](O)[C@H](O)C1)C(N)=O,-17%[44.1 µM]
O=C(Nc1ccc(Cl)cc1)c1cc(S(=O)(=O)N2CCc3ccccc32)ccc1F,1%
Cn1ccnc1C(=O)N1CCCN(S(C)(=O)=O)C(c2ccccc2)CC(=O)NCC1 (stereo not drawn),i
O=C(Cn1ncc2c3ccccc3n(Cc3ccc(F)cc3)c2c1=O)NCCC1=CCCCC1,43%[0.594 µM]
O=C1NCCCCCCN(S(=O)(=O)Cc2ccccc2)[C@H]2CCC[C@@H]12,-20%
CCOc1ccccc1NC(=O)Cn1cccc1-c1nc(-c2ccc(F)cc2)no1,10µM*
COc1ccc(C(=O)Nc2ccc3c(c2)CN(Cc2cc(F)cc(F)c2)C(=O)C(C)O3)cc1 (stereo not drawn),-14%
CCC(=O)N1Cc2ccccc2CC2(CCCN2Cc2cccnc2)C1 (stereo not drawn),17%
O=C(NC1CCCC1)N1CCC2(CC1)CC(N(Cc1ccc(F)cc1)C1CC1)CCO2 (stereo not drawn),4.5µM*
CCN(CC)C(=O)c1sc2c(c1C)c(=O)n(-c1ccccc1)c(=O)n2Cc1cc(=O)n2ccccc2n1,16%
COc1cc(C2c3c(-c4ccccc4O)n[nH]c3C(=O)N2CCO)ccc1OCc1ccccc1 (stereo not drawn),11µM*
COc1cncc(Nc2cnc3ccc(-c4ccc(OC)nc4)nn23)c1,i
Cc1nc(CCNS(=O)(=O)c2cn(C)cn2)no1,14%
COc1cc(-c2onc(C)c2C(=O)NCCCc2ccccc2)cc(OC)c1OC,11µM*
O=C(CC1CCCC1)N1CCC(c2noc(-c3ccncc3)n2)C1 (stereo not drawn),i[5.79 µM]
Cn1cnc(C(=O)N2CCOc3ccc(CCC(=O)NCC4CC4)cc3C2)c1,-4%
O=C(C[C@@H]1CCNC[C@@H]1Cc1cc(CSc2ccccc2)on1)NCc1cccnc1,i
COc1ccc(C(=O)NCCn2cccc2-c2nc(-c3ccccc3)no2)cc1,i
SMILES,Pf Dd2 inh
CN1CC[C@H]2CN(c3cc(NCCO)ncn3)C[C@@]2(C(=O)O)C1,-10%
O=C(Nc1ccc2c(c1)OCO2)N1CCc2onc(-c3ccc(F)c(F)c3)c2C1,3%
CCOC(=O)c1cnc2ccc(OC)cc2c1Nc1cccc(C(C)=O)c1,-7%
COCCCNC(=O)CSc1nc2cc(OC)c(OC)cc2c2nc(-c3ccccc3)nn12,-22%
O=C(c1ccncc1)N1CCC(N2C(=O)C3(CCCCC3)C2c2ccncc2)CC1 (stereo not drawn),-5%
CCOc1ccccc1NC(=O)Nc1cc2c(cc1N1CCCCC1)n(CC)c(=O)n2CC,11µM*
COCc1cn(C[C@H]2C[C@@H](NCc3cccc4c3OCO4)[C@H](O)[C@@H]2O)nn1,12%
CNC(=O)c1nc2sccn2c1Br,6%[44.1 µM]
CN1CCCCCC(O)c2cc(C(=O)N3CCN(c4ncccn4)CC3)ccc21 (stereo not drawn),i
Cc1ccc(-n2nc(C)c([C@@H]3C=C[C@@H](N)C3)c2C)cc1Cl,i
O=C(NCc1ccc(F)cc1)N1CCCCC1c1noc(COc2ccc(F)cc2)n1 (stereo not drawn),i
OC[C@@H]1CN(C2CCSCC2)C[C@H]1c1nc(-c2cccnc2)no1,-29%
COc1ccc(Cl)cc1NC(=O)CCC1CCCN(Cc2ccc(C)s2)C1 (stereo not drawn),13µM*
COc1ccc(C2(C(=O)N3CCC(CC(=O)NC4CC4)C3)CC2)cc1 (stereo not drawn),26%
COC(=O)c1ccc(CN2C(=O)[C@@H]3C[C@@H](O)CN3C3(CN(C4CCN(C(C)=O)CC4)C3)C2=O)cc1,40%
CCN(CC)CC[C@H]1CN(C(=O)Cc2cccs2)CC[C@H]1CC(=O)O,10%[44.1 µM]
CCN(CC)c1cc2c(cc1F)c(=O)c(S(=O)(=O)c1ccccc1)cn2Cc1ccccc1,13µM*
CCCCSc1nc(-c2cccc(OC)c2)nc2c1Cc1c(CO)cnc(C)c1O2,-14%
COc1cccc(C(=O)N2C(C(=O)NCC(C)C)COC23CCN(C(=O)c2cccc(F)c2)CC3)c1 (stereo not drawn),i
Cc1ccc2c(CNCC(C)c3ccccc3)c(C(=O)O)n(Cc3ccccc3C)c2c1 (stereo not drawn),i
C=Cc1ccc(Cn2c(C(=O)O)c(CNC3CCCCC3)c3ccc(OC)cc32)cc1,11µM*
CCCCCNc1ncnc2c1CN(c1ccccc1)C(=O)N(C)C2,-5%[44.1 µM]
Cc1ccc(CCNC(=O)c2cc(Nc3ccc(C)c(C)c3)nc3ccccc23)cc1,-2%
CN1C[C@@H](NC(=O)c2cnccn2)C[C@H]1c1nc(-c2ccc(OC(F)(F)F)cc2)no1,14µM*
CCN1CCC(N(Cc2ccc(F)cc2)C(=O)Nc2ccc(C)c(F)c2)CC1,11µM*
SMILES,Pf Dd2 inh
COC1C(=O)N(C2CCNCC2)C12CCOCC2 (stereo not drawn),18%
O=[S+]([O-])(Nc1cccnc1)c1ccc2c(c1)OCCN(Cc1ccccc1F)C2,-18%[44.1 µM]
O=C(c1ccccc1F)N1CCc2nc(C3CC3)nc(-c3ccc(Cl)cc3)c2C1,-29%
c1ccc2c(Cc3nnc([C@H]4CCN(CC5CC5)C4)o3)c[nH]c2c1,i
Cc1ccc(C(=O)N2CCC(n3cc(-c4nc(C(C)C)no4)nn3)CC2)cc1,134%
Cc1ccc(S(=O)(=O)N2CCC(C(=O)Nc3ccc(Oc4ccccc4)cc3)CC2)cc1,-1%
COc1cc(F)c(CN2CC[C@@](O)(C3CC3)[C@H](C)C2)cc1OC,i
COCCNC(=O)[C@@H]1C[C@H](Oc2cccnc2)CN1C(=O)c1ccc(OC)cc1,5%
Cc1nc(-c2c3n(c(=O)n(Cc4cc(F)ccc4F)c2=O)CCCCC3)no1,7%
COc1ccccc1N1CCN(c2ccc(-c3nc(-c4ccccc4C)no3)cc2[N+](=O)[O-])CC1,17%
COc1ccc(C(=O)N2CCOC[C@H](Oc3ccc(C(F)(F)F)cc3)C2)cc1,-23%[44.1 µM]
COCCN1C(=O)[C@@H]2C[C@@H](CN2Cc2cccc(OC)c2)Oc2ccccc21,10µM*
CC(C)(C)C(=O)Nc1nc2c(s1)C[C@@H]1[C@](C)(CO)[C@H](O)CC[C@@]1(C)[C@@H]2CC(=O)NC1CC1,i
Cc1ccc(C2Cn3nnc(C(=O)N4CCC(C(=O)NCc5ccccn5)CC4)c3CO2)cc1 (stereo not drawn),i
CCn1ccc(-c2c(-c3ccccc3)ncn2CCN(C)S(C)(=O)=O)n1,15%
CC(C)CC(=O)NC1CCCc2c1[nH]c1c(Cl)cccc21 (stereo not drawn),-22%
CN(C)c1cccc(C(=O)N2CCC3(CC2)NC(=O)N(Cc2ccc(F)cc2)C3=O)c1,i
